The campaign covered roughly 1,200 compounds. About 55 (5%) were called active. Roughly 15% stayed inconclusive and do not appear here. For the sample, actives were picked, then their nearest neighbours and some compounds at random. Unmarked numbers belong to inactive results. Calls come from the whole dose curve; as a rule, active = well fitted inhibition curve with a large enough effect; inconclusive = small, poorly fitted or top-dose-only effect; inactive = no such curve, though single readings can be large or run the other way.
assay: qHTS Assay to Find Inhibitors of Chronic Active B-Cell Receptor Signaling: Hit Validation in Renilla Reporter Assay; conditions: TMD8 IkB-Renilla luciferase reporter, NF-kB signaling; series mostly up to 57.5 µM; activity change, negative = inhibition: at the top concentration; note: nearly all actives have a fitted effect of over 70% in size
Outline: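 Dual-Glo luminescence read-out of constitutively expressed IkB-Photinus/Renilla luciferase reporters in ABC-DLBCL lines, used to retest primary hits; reporter enzymes differ from the click beetle luciferases used in the primary screen.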
% is set by controls: 0 for no effect and ±100 for the full control effect; potency is the fitted concentration of half-maximal effect.

SMILES	activity change, negative = inhibition [%]	Potency
CCc1nc2ccccc2c(C(=O)OCc2nc3ccccc3c(=O)[nH]2)c1C	-0.954	–
O=Cc1ccccc1OCCOc1ccccc1C=O	–	12 µM (active)
COC(=O)c1ccc(C)c(NS(=O)(=O)c2ccc(OC)cc2)c1	32.4	–
Cc1noc(C)c1CSc1ncnc2ccccc12	-12.4	–
Cc1ccc(C)c(NS(=O)(=O)c2ccc(-c3cnc(C4CC4)o3)cc2)c1	-22.1	–
Cc1ccc(OCCN2C(=O)C(=O)c3cc(C)ccc32)cc1	-29.2	–
Cc1cccc(C(=O)N[C@H](C(=O)Nc2nc3ccccc3[nH]2)C(C)C)c1	-18.3	–
CCOC(=O)C1=C(O)/C(=C/c2ccc(OCC(=O)O)c(OCC)c2)SC1=Nc1ccccc1	-13	–
Cc1ccc(C)c(Cn2c(=O)n(-c3ccc(CC(=O)NCc4ccco4)cc3)c(=O)c3sccc32)c1	-11	–
COc1ccc(/C=C/C(=O)Nc2cc(S(=O)(=O)N3CCOCC3)ccc2OC)cc1	-11	–
COc1ccccc1-c1nnc2sc(-c3ccc(N(C)C)cc3)nn12	2.63	–
Cc1cc(C)cc(NS(=O)(=O)c2ccc(-c3cnc(C4CC4)o3)cc2)c1	25.8	–
Cc1cccc(-n2c3nc(=O)[nH]c(=O)c-3cc3cc([N+](=O)[O-])ccc32)c1	–	26.9 µM (active)
Cc1cc(NC(=O)CSc2nc3ccccc3c(=O)n2C2CCCC2)no1	1.51	–
CCCn1nc(Oc2nc(N(C)C)nc(N(C)C)n2)ccc1=O	-0.0736	–
COc1ccc(-c2c(C)c3ccc(O)cc3oc2=O)cc1OC	28.9	–
COc1ccc(-c2c(-c3cc(OC)c(OC)c(OC)c3)noc2C)cn1	-20.2	–
Cc1c(CCC(=O)N[C@@H](C)C(=O)O)c(=O)oc2cc3oc4c(c3cc12)CCCC4	-1.27	–
O=C(CCCN1C(=O)/C(=C/c2ccccc2OC(F)F)SC1=S)Nc1cccnc1	–	30.1 µM (active)
S=c1nc2ccccc2c2nc(-c3ccccc3Cl)[nH]n12	-27.4	–
CCOC(=O)C(C)N1C(=O)S/C(=C/c2ccc3c(c2)n(C)c(=O)n3C)C1=O (stereo unspecified)	1.42	–
COc1ccc([C@H]2CC(=O)C=C(c3ccc(OC)cc3OC)C2)cc1	9.69	–
Cc1ccc(NS(=O)(=O)c2ccc(-c3cnc(C4CC4)o3)cc2)c(C)c1	5.35	–
O=[N+]([O-])c1ccc(Sc2nc3ccccc3o2)c([N+](=O)[O-])c1	–	3.01 µM (active)
CCCCn1c(SCC(=O)c2cc(OC)ccc2OC)nc2cc(S(N)(=O)=O)ccc21	-0.961	–
Cc1cc(Cl)n2c(nc3cc(F)c(F)cc32)c1C#N	–	1.69 µM (active)

SMILES	activity change, negative = inhibition [%]	Potency
COc1ccc(NC(=O)C(=O)c2cn(CC(=O)N3CCCC3)c3ccccc23)cc1	5.43	–
O=C(NN=C1CCCC1)c1n[nH]c2c1CCCC2	0.76	–
COc1ccccc1NC(=O)COc1ccc(-c2nn(C)c(=O)c3ccccc23)cc1	-8.93	–
COc1cc(/C=N/NC(=O)NC2CCCCC2)ccc1O	0.432	–
CC1=CC(C)(C)N(S(=O)(=O)c2ccc(C)cc2)c2cc(C)ccc21	-7.09	–
COc1cc(OC)c(OC)cc1/C=C/C(=O)c1ccc(NS(=O)(=O)c2ccc(C)cc2)cc1	-16.9	–
COc1ccc(C(=O)/C=C/c2ccc(OC)c(Cn3nnc4ccccc43)c2)cc1	–	9.53 µM (active)
COc1cc(/C=C2\OC(=O)c3c(OC)cccc32)ccc1O	1.72	–
O=C(Oc1c(Cl)cc(Cl)c2cccnc12)c1ccco1	–	12 µM (active)
Cc1ccc(N2C(=O)c3cccc4c(N)ccc(c34)C2=O)c2cccnc12	-20.2	–
CC(=O)Nc1ccc(NS(=O)(=O)c2cc(-c3n[nH]c(=O)c4ccccc34)ccc2C)cc1	19.6	–
COc1ccc(S(=O)(=O)N2CCCCC2)cc1NS(=O)(=O)c1cc(Cl)ccc1Cl	32.2	–
CCOc1ccc(N(CC(=O)Nc2ccccc2C)S(=O)(=O)c2c(C)noc2C)cc1	0.105	–
CCC(=O)Nc1nonc1-c1nc2ccccc2n1Cc1cccc2ccccc12	-1.91	–
O=C(/C=C/c1ccc(O)cc1)c1ccc(O)cc1O	–	10.7 µM (active)
COC(=O)c1cc(C(=O)N2CCN(c3cccc(Cl)c3)CC2)cc([N+](=O)[O-])c1	-0.459	–
O=C(/C=C/c1cccs1)c1cc(Br)ccc1OC(=O)N1CCOCC1	–	26.9 µM (active)
Cc1ccc2c(c1)C(=O)C(=O)N2CC1COc2ccccc2O1 (stereo unspecified)	-20.1	–
COc1cc(/C=N/N(C)c2ccccc2)ccc1O	7.62	–
COc1ccc(C(=O)Nc2ccc(-n3nncc3-c3ccc(OC)c(OC)c3)cc2)cc1	-26.9	–
CCOc1cc(Br)c(C=O)cc1OCC	-3.14	–
COc1cccc(/C=N/NC(=S)Nc2cccc(S(=O)(=O)N(C)C)c2)c1	17.9	–
Cc1ccc(Sc2c(CO)c(-c3ccccc3)nn2C)cc1	4.68	–
CCC(NC(=O)CCc1c(C)c2cc3c4c(oc3cc2oc1=O)CCCC4)C(=O)O (stereo unspecified)	-10.2	–
COc1cc(OC)cc(C(=O)NCC(=O)Nc2ccc(-c3ccccc3)cc2)c1	-2.62	–
